# ALOX12 inh: blocks human arachidonate 12S-lipoxygenase; P18054; purified 12hLO, xylenol orange hydroperoxide absorbance; Potency, µM (titrated, usually from 108 µM), for inactives: top-dose activity change, negative = inhibition, most hits filed as inhibitors; 1.1% of 580,000 active; also: potency is read from the fitted curve at half-maximal effect
# Target sequence (P18054 whole entry, looked up): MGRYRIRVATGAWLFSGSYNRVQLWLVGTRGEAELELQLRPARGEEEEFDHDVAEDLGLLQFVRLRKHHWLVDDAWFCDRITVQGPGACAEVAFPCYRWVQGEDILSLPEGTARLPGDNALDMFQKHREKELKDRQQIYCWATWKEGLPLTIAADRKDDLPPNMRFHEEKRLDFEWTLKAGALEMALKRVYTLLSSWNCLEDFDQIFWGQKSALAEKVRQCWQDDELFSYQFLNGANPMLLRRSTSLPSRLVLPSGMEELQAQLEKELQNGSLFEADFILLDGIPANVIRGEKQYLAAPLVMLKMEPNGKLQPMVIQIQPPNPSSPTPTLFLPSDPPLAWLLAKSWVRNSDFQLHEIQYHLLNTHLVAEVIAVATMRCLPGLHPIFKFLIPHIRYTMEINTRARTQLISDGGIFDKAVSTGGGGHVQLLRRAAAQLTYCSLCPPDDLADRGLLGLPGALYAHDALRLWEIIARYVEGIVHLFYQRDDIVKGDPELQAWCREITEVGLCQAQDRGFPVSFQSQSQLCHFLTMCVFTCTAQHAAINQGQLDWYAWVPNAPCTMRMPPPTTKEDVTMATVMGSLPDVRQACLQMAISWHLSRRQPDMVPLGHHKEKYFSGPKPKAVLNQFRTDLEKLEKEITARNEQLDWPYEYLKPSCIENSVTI
#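 Purified human 12hLO at 150 nM in 25 mM Hepes, 0.01% Triton X-100, pH 7.0, preincubated 15 min at room temperature with compound. Reaction started with 40 uM arachidonic acid, 30 min at room temperature. Hydroperoxide measured by Fe-xylenol orange, 573/405 nm absorbance ratio.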
# IL-1B inflam inh: blocks inflammasome-driven IL-1 beta release | THP-1 LPS/ATP IL-1B secretion, AlphaLISA, 16 h; stronger effect = lower value | activity change, % at 57.5 µM | 4.7% of 360,000 active | AID 743279; in the data active = activity change below about -50%; inconclusive = mostly about -30% to -49%
#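 Secreted IL-1B measured by AlphaLISA bead assay after 16 h compound exposure of THP-1 cells; compounds (final up to 57.5 uM) added 1 h before LPS (250 ng/mL) and ATP (1.25 mM) stimulation; lower signal means less secretion.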
# HT1080 IDH1KD tx: toxicity to HT-1080 IDH1 knockdown cells (counter line). Potency, µM (titrated, usually from 46.1 µM), inactives show at the top dose activity, negative = toxicity, usual class: cytotoxic. 2% of 360,000 active. HT-1080 IDH1 knockdown viability, ATP luminescence, 48 h;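 also: potency is read from the fitted curve at half-maximal effect; 0% = DMSO wells and -100% = cell-free medium wells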
#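 Using the IDH1-knockdown HT-1080 line run in the same batch and compound series as the NT line, viability after 48 h at 37 °C was determined by CellTiter-Glo luminescence and expressed as % activity.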
# DT40 TDP1 CPT: DT40-hTDP1 cell growth loss with CPT; chicken DT40 Tdp1-/-;hTDP1 cells + 20 nM CPT, ATP luminescence, 48 h; Potency, µM (series often up to 46.2 µM), for inactives: top-dose activity change, negative = growth inhibition, hits mostly inhibitors; 12% of 420,000 active; AID 686979; also: potency is read from the fitted curve at half-maximal effect; nearly all actives have a fitted effect of over 55% in size
#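 Chicken DT40 Tdp1-/- cells stably complemented with human TDP1 were seeded at 400 cells/well in medium containing 20 nM camptothecin, exposed to pin-transferred compounds, and grown at 37 °C for at least 48 hr. Viability was read as ATP luminescence.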
# DT40 TDP1 no CPT: qHTS for Inhibitors of human tyrosyl-DNA phosphodiesterase 1 (TDP1): qHTS in cells in absence of CPT; DT40 Tdp1-/- hTDP1 cells, no CPT, ATP luminescence, 48 h; Potency, µM (series often up to 46.2 µM), for inactives: top-dose activity change, negative = growth inhibition, actives largely listed as inhibitors; 15% of 420,000 active; also: potency is read from the fitted curve at half-maximal effect; nearly all actives have a fitted effect of over 55% in size
#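 No-CPT arm: Tdp1-/-;hTDP1 DT40 cells (400/well) plus compounds, incubated ≥48 hr at 37 °C. Readout CellTiter-Glo luminescence.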
# HT1080-NT tox: kills 2HG-producing HT-1080-NT fibrosarcoma cells; AID 686970; Potency, µM (highest dose often 46.1 µM), for inactives: at the top dose activity, negative = less viability, actives largely listed as cytotoxic; 1.6% of 360,000 active; HT-1080-NT fibrosarcoma viability, CellTiter-Glo ATP luminescence, 48 h;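 also: NT is the 2HG producing partner of a matched IDH1 knockdown line; potency is read from the fitted curve at half-maximal effect; 0% = DMSO-treated cells and -100% = media-only wells without cells; nearly all actives have a fitted effect of over 55% in size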
#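 Compounds were tested in concentration-response format on HT-1080-NT cells for 48 hours at 37 degrees C. Cell viability came from CellTiter-Glo luminescence; curves were classified by r2, response magnitude and activity.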
# * hit, by the source's call; i = inactive; u = inconclusive; x = not tested or not shown; [ ] = dose if it differs, or a comment. This excerpt belongs to a sample that is enriched for hits. Unless noted, calls follow the shape of the dose curve; as a rule, active = well fitted curve in the direction sought with a large enough effect; inconclusive = small, poorly fitted or top-dose-only effect, or another doubt; inactive = no such curve, though single readings can be large; an effect the other way counts as inactive or inconclusive. Unless noted, % is scaled to controls: 0 for no effect and ±100 for the full control effect.
SMILES,ALOX12 inh,IL-1B inflam inh,HT1080 IDH1KD tx,DT40 TDP1 CPT,DT40 TDP1 no CPT,HT1080-NT tox
CC(=O)Nc1ccc(-c2ccnc3c2CC(C(=O)Nc2ccc4c(c2)OCO4)O3)cc1 (stereo unspecified),-3.7%,-24.4,14.6µM*,6.51µM*,8.2µM*,u
CC(C(=O)N1CCNC1=O)N(C)Cc1ccccc1Br (stereo unspecified),7.4%,x,x,x,x,x
Cc1ccc(NC(=O)Cn2c(-c3ccc(F)cc3)cnc2SCC(=O)Nc2c(C)cccc2C)cc1,-11.4%,1.7,u,10.3µM*,11.6µM*,-28.9%
COC(=O)CCC(=O)Oc1cc(C)c(C2(c3cc(C(C)C)c(OC(=O)CCC(=O)OC)cc3C)OC(=O)c3ccccc32)cc1C(C)C,-10.0%,x,x,x,x,x
CCc1cc2c(NCC3CCCO3)nc(C)nc2s1 (stereo unspecified),u,3.7,-1.4%,13µM*,u,-14.2%
CC(C)CCN1C[C@@H]2C(=O)N(Cc3ccc4c(c3)OCO4)C(=O)[C@@H]2C1,14.1%,x,x,x,x,x
C(=N\Nc1nc(N2CCCCC2)nc(N2CCCCC2)n1)/c1c[nH]c2ccccc12,-12.5%,-59.8*,-17.8%,u,16.4µM*,u
CCOC(=O)c1ccc(-n2c(-c3ccco3)nc3ccccc3c2=O)cc1,0.0%,10.2,15.5%,11.6µM*,18.4µM*,4.5%
COc1cc2c(cc1OC)C(c1ccc(Cl)cc1)=NCC2,u,u,-10.5%,16.4µM*,8.2µM*,7.6%
COCCCNC(=O)C[C@H]1C[C@H](C(=O)N2CCCCC2)[C@@]2(CCc3ccccc3)c3[nH]c4ccc(Cl)cc4c3CCN2C1=O,18.6%,-17.4,4.1%,8.2µM*,4.61µM*,7.0%
CS(=O)(=O)N1CC2(CCN(Cc3ccccn3)C2)Cc2ccccc21 (stereo unspecified),35.3%,x,x,x,x,x
CN(C)CCCNc1ncnc2scc(-c3ccccc3)c12,-18.0%,-7.0,-7.4%,0.6%,u,-2.5%
CC(=O)C1=C(c2ccc(C)cc2)N(C(C)=O)n2c(nnc2C2CCCCC2)S1,-2.4%,x,x,u,u,x
N#C/C(=C\c1coc2ccccc2c1=O)c1nc2ccccc2[nH]1,-28.0%,x,x,x,x,x
CSc1cccc(NC(=O)Nc2ccccc2OCc2cc(=O)n3cc(C)ccc3n2)c1,-4.8%,x,x,23.1µM*,20.6µM*,x
Cc1ccc(Sc2ccc(Cl)cc2N)c(C)c1,-40.0%,x,x,x,x,x
CN(C)C(C(=O)NC1CCCCC1)c1ccc(Cl)cc1 (stereo unspecified),-25.4%,-5.4,-3.7%,-24.4%,u,-9.9%
CC(Sc1nc2ccccc2c(=O)n1CCCO)c1nnc(-c2ccccc2)o1 (stereo unspecified),-2.6%,x,x,x,x,x
CCn1ncc(N2CCC(NC(=O)CC(C)(C)C)CC2)cc1=O,-5.9%,x,x,x,x,x
C=C1[C@@H](O)CN(Cc2ccc(OC)cc2)S1(=O)=O,x,x,x,u,17.8µM*,x
Cc1nccn1CCCC(=O)N1CCC2(CCC(=O)N(CC3CCCO3)C2)CC1 (stereo unspecified),57.0%,x,x,x,x,x
CCC1Oc2ccc(C)cc2N(CC(=O)NCc2cccc(OC)c2)C1=O (stereo unspecified),-5.3%,-8.0,8.9%,u,10.3µM*,3.8%
O=C(Cc1ccc(NC2=NC3CS(=O)(=O)CC3S2)cc1)N1CCN(c2ccc(F)cc2)CC1 (stereo unspecified),7.0%,-1.4,8.0%,1.5%,-0.2%,-0.6%
COc1cc(C2C(C(=O)OC(C)C)=C(C)N=C3SCCC(=O)N32)ccc1OCc1ccccc1 (stereo unspecified),-4.0%,x,x,13µM*,29.1µM*,x
O=C(CSc1nnc(-c2cnccn2)n1-c1ccccc1)Nc1ccc2c(c1)OCO2,-7.2%,x,x,x,x,x
SMILES,ALOX12 inh,IL-1B inflam inh,HT1080 IDH1KD tx,DT40 TDP1 CPT,DT40 TDP1 no CPT,HT1080-NT tox
Cc1ccc(-c2cc(C(=O)Nc3cc(C(=O)O)ccc3C)c3ccccc3n2)cc1,-21.6%,65.1,-13.6%,8.3%,u,-7.9%
CCOC(=O)C1=NNC(C(=O)c2ccc(C)cc2)C1c1ccc(C)cc1 (stereo unspecified),u,-5.6,-4.7%,u,16.4µM*,-1.3%
COc1ccccc1N(C)c1cc2c(c3c1ccn3C)C1CCC2O1 (stereo unspecified),-28.6%,0.0,u,23.1µM*,u,23.1µM*
O=C(N/N=C/c1cccs1)c1ccc2c(c1)OCO2,-18.7%,0.2,3.3%,-10.0%,-25.9%,8.9%
COc1cc(OC)cc(C(=O)Nc2ccc(-c3nc4cc(C(C)C)ccc4o3)cc2)c1,-5.0%,x,x,20.6µM*,20.6µM*,x
NS(=O)(=O)c1ccc(NC(=O)CN2CCCCC2)cc1,-18.5%,-2.6,5.2%,-11.6%,0.8%,0.8%
O=C(c1csc2ccccc12)N1CCCCCC1,3.0%,3.3,-14.3%,20.6µM*,18.4µM*,1.7%[9.24 µM]
Cc1c(C(=O)N2CCN(c3ccc(F)cc3)CC2)sc2ncnc(N3CCN(c4ccccn4)CC3)c12,10.3%,-83.7*,x,18.4µM*,14.6µM*,x
Cc1nc(NC(=O)CCc2ccc(S(N)(=O)=O)cc2)sc1C,25.2%,x,x,x,x,x
CC(C)(C)c1ccc(Cn2c(Cc3ccccc3)nc3ccccc32)cc1,-18.5%,x,x,7.31µM*,6.51µM*,x
CCN1CC[C@H]2COC(=O)N2c2ccc(OC)cc2C1,19.2%[176 µM],x,x,x,x,x
CCn1nc(C(=O)Nc2ccc(C)cc2C)c2ccccc2c1=O,4.0%,x,x,x,x,x
Cc1nn(-c2ccccc2)c(N2CCCC2)c1/C=N/O,7.2%,0.0,5.4%,u,u,-2.8%[9.24 µM]
O=C(N/N=C/c1ccc(Br)s1)c1c[nH]c2ccccc12,-10.6%,-80.6*,-24.9%,u,u,-5.9%
Cc1c(C(=O)N2CCC(C)CC2)sc2ncnc(N3CCN(c4ccccc4)CC3)c12,0.4%,-27.3,-3.6%,-5.2%,-28.7%,-0.7%
Cc1sc2nc(SCc3ccccc3)n(Cc3ccco3)c(=O)c2c1C,1.6%,17.5,8.1%,-1.7%,-23.5%,-2.2%
C=CCOc1ccc(/C=C(\C#N)C(=O)Nc2ccccn2)cc1OC,10µM*,13.0,14.6%,4.5%,-0.7%,16.9%
Cc1cccc(CNC(=O)CCCn2nc(C)c3c(C)n(-c4ccccc4)nc3c2=O)c1,10.6%,-12.2,-5.9%,-23.6%,u,1.7%
COc1ccc(CN2CCOc3ccc(C(=O)NCc4ccc(C)cc4)cc3C2)cc1OC,9.0%,x,x,x,x,x
CC(Oc1cccc(Cl)c1)C(=O)Nc1ccc2c(N3CCOCC3)ncnc2c1 (stereo unspecified),-13.0%,x,x,x,x,x
CSCCC(=O)Nc1cc(S(=O)(=O)N2CCOCC2)ccc1N1CCN(C)CC1,-1.5%,-72.2*,11.1%,-13.0%,-15.1%,17.2%

# From PubChem BioAssay
